The source of these data is PubChem BioAssay (NCATS).

Each structure is given as a SMILES string. Records with an inconclusive call do not appear. Active and inactive are the calls of the source. Calls come from the whole dose curve; as a rule, active = well fitted inhibition curve with a large enough effect; inconclusive = small, poorly fitted or top-dose-only effect; inactive = flat fitted curve, though single readings scatter.
% is set by controls: 0 for no effect and ±100 for the full control effect.

The nature of one assay: Drug repurposing screens with cells derived from glioblastoma tumor samples (AID 1345199). Note: nearly all actives have a fitted effect of over 40% in size. The following applies: GBM patient neurospheres viability, ATP luminescence, 48 h; at 21.2 µM (top of the series); tumour line D. The essentials: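 Primary testing used CD133+ neurospheres from four GBM patients, seven concentrations, 48 h exposure and ATP-based viability; confirmation added three slower-growing patient lines.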
For the compound `NC(N)=NS(=O)(=O)c1ccc(N)cc1`, the activity, negative = cell killing was 9.81% (inactive). The same measure, in the same setting: the same measure for `CC1(C)[C@@H](OC(=O)CCC(=O)O)CC[C@]2(C)[C@H]3C(=O)C=C4[C@@H]5C[C@@](C)(C(=O)O)CC[C@]5(C)CC[C@@]4(C)[C@]3(C)CC[C@@H]12`: -19.2% (inactive); for `CO[C@@]1(NC(=O)C(C(=O)O)c2ccc(O)cc2)C(=O)N2C(C(=O)O)=C(CSc3nnnn3C)CO[C@@H]21` (some centres not stated): -3.96% (inactive); for `CCS(=O)(=O)CCn1c([N+](=O)[O-])cnc1C`: 3.43% (inactive).

Regarding `C[N+]1(C)CCCC(OC(=O)C(O)(c2ccccc2)c2ccccc2)C1` (configuration not stated), the activity, negative = cell killing was 4.26% (inactive). `CCN(CC)CCc1nc(-c2ccccc2)no1`: the activity, negative = cell killing is 5.97% (inactive). Still for that read-out and setting: the same measure for `CC(C)(C)C(=O)OCOC(=O)[C@@H]1N2C(=O)[C@@H](NC(=O)[C@H](N)c3ccccc3)[C@H]2SC1(C)C`: -17.5% (inactive). On the same count and under the same terms, the same measure for `CCc1cccc(CC)c1NC(=O)CN(CC(=O)O)CC(=O)O`: -7.08% (inactive).

For `CN[C@@H]1[C@H](O)[C@H](NC)[C@H]2O[C@@]3(O)C(=O)C[C@@H](C)O[C@H]3O[C@@H]2[C@H]1O`, the activity, negative = cell killing is 0.484% (inactive).

Staying with this assay, now noted: GBM patient neurospheres viability, ATP luminescence, 48 h; at 21.3 µM (top of the series); tumour line A.
Take `NC(N)=NS(=O)(=O)c1ccc(N)cc1`: the activity, negative = cell killing is 6.37% (inactive). Still for that read-out and setting: the value for `CC1(C)[C@@H](OC(=O)CCC(=O)O)CC[C@]2(C)[C@H]3C(=O)C=C4[C@@H]5C[C@@](C)(C(=O)O)CC[C@]5(C)CC[C@@]4(C)[C@]3(C)CC[C@@H]12` was -22.2% (inactive); that for `CO[C@@]1(NC(=O)C(C(=O)O)c2ccc(O)cc2)C(=O)N2C(C(=O)O)=C(CSc3nnnn3C)CO[C@@H]21` (some centres not stated) was -23.1% (inactive).

For the compound `CCS(=O)(=O)CCn1c([N+](=O)[O-])cnc1C`, the activity, negative = cell killing was -20.5% (inactive). Same read-out and setting: the value for `C[N+]1(C)CCCC(OC(=O)C(O)(c2ccccc2)c2ccccc2)C1` (configuration not stated) was -24.7% (inactive); that for `CCN(CC)CCc1nc(-c2ccccc2)no1` was -18.4% (inactive); that for `CC(C)(C)C(=O)OCOC(=O)[C@@H]1N2C(=O)[C@@H](NC(=O)[C@H](N)c3ccccc3)[C@H]2SC1(C)C` was -4.53% (inactive). Same read-out and setting: the same measure for `CCc1cccc(CC)c1NC(=O)CN(CC(=O)O)CC(=O)O`: -26% (inactive); for `CN[C@@H]1[C@H](O)[C@H](NC)[C@H]2O[C@@]3(O)C(=O)C[C@@H](C)O[C@H]3O[C@@H]2[C@H]1O`: -6.42% (inactive).

The assay is the same for the next values; noted with them: GBM patient neurospheres viability, ATP luminescence, 48 h; at 45.9 µM (top of the series); tumour line B.
Regarding `CC[C@]12CCCN3CCc4c(n(c5ccccc45)[C@@](O)(C(=O)OC)C1)[C@@H]32`, the activity, negative = cell killing is -12.1% (inactive). Still for that read-out and setting: the value for `CN1CC(=O)NC1=N` was -7.86% (inactive). The same measure, in the same setting: the same measure for `O=C(/C=C/c1ccc(O)c(O)c1)O[C@@H]1C[C@@](OC(=O)/C=C/c2ccc(O)c(O)c2)(C(=O)O)C[C@@H](O)[C@@H]1O`: 1.43% (inactive). Still for that read-out and setting: the value for `Cn1c(=O)c2c(ncn2CCO)n(C)c1=O` was -5.04% (inactive). On to `OCc1ccc(Cl)cc1Cl`, for which the activity, negative = cell killing is -6.96% (inactive). On the same count and under the same terms, the same measure for `CC(=O)N1C[C@H](O)C[C@H]1C(=O)O`: -12.7% (inactive); for `CC(=O)NCc1c(I)c(NC(C)=O)c(I)c(C(=O)O)c1I`: -9.68% (inactive); for `Cc1c(C)c2c(c(C)c1OC(=O)c1cccnc1)CC[C@@](C)(CCC[C@H](C)CCC[C@H](C)CCCC(C)C)O2`: -11.4% (inactive). In the case of `NC(=O)NS(=O)(=O)c1ccc(N)cc1`, the activity, negative = cell killing was -9.53% (inactive). For the compound `O=C(O)c1cc(=O)c2ccccc2o1`, the activity, negative = cell killing is -4.66% (inactive). Regarding `CN1C(=O)CC(c2ccccc2)C1=O` (configuration not stated), the activity, negative = cell killing is 3.75% (inactive). The same measure, in the same setting: the same measure for `COc1nccnc1NS(=O)(=O)c1ccc(N)cc1`: 0.463% (inactive). Same read-out and setting: the same measure for `CC(=O)N[C@@H](CC(C)C)C(=O)O`: -11.1% (inactive); for `COc1ccc(-c2cc(=O)c3c(O)cc(O[C@@H]4O[C@H](CO[C@@H]5O[C@@H](C)[C@H](O)[C@@H](O)[C@H]5O)[C@@H](O)[C@H](O)[C@H]4O)cc3o2)cc1O`: -6.79% (inactive).

With `Cc1c(I)c(=O)n(-c2ccccc2)n1C`, the activity, negative = cell killing is -4.2% (inactive). Still for that read-out and setting: the same measure for `O=C(O)CCC(=O)O`: -11.8% (inactive); for `CC(=O)N[C@H]1[C@H]([C@H](O)[C@H](O)CO)OC(C(=O)O)=C[C@@H]1N=C(N)N`: -18.7% (inactive); for `CC(C)CCCC(C)CCCC(C)CCCCC(C)CCCC(C)CCCC(C)C` (configuration not stated): 2.81% (inactive).

With `NC(=O)CC[C@@H](N)C(=O)O`, the activity, negative = cell killing was -5.88% (inactive).

`COC(=O)N/N=C/c1c[n+]([O-])c2ccccc2[n+]1[O-]`: the activity, negative = cell killing was 3.32% (inactive). Same read-out and setting: the value for `O=C(O)c1ccccc1C(=O)Nc1ccc(S(=O)(=O)Nc2nccs2)cc1` was -6.87% (inactive). Same read-out and setting: the same measure for `COc1cc(O)cc(O)c1`: -0.182% (inactive); for `C[C@@H]1O[C@@H](OC[C@H]2O[C@@H](Oc3c(-c4ccc(O)c(O)c4)oc4cc(O)cc(O)c4c3=O)[C@H](O)[C@@H](O)[C@@H]2O)[C@H](O)[C@H](O)[C@H]1O`: -2.66% (inactive). With `CCN(CC)S(=O)(=O)c1ccc(C(=O)O)cc1`, the activity, negative = cell killing is -12.2% (inactive). The same measure, in the same setting: the same measure for `Cc1c(Cn2ccnc2)c2ccccc2n1CCC(=O)O`: 1.3% (inactive); for `CN1C(C)(C)CCCC1(C)C`: -6.99% (inactive). On the same count and under the same terms, the same measure for `CC1(C)S[C@@H]2[C@H](NC(=O)C(C(=O)O)c3ccccc3)C(=O)N2[C@H]1C(=O)O` (some centres not stated): 2.69% (inactive); for `CN[C@@H]1[C@@H](O)[C@@H](O[C@@H]2[C@H](O)[C@H](O[C@H]3OC(CN)=CC[C@H]3N)[C@@H](N)C[C@H]2N)OCC1(C)O` (some centres not stated): -0.265% (inactive).

As to `C/C=C1\[C@H]2C=C(C)C[C@]1(N)c1ccc(=O)[nH]c1C2`, the activity, negative = cell killing is -6.65% (inactive).
